Compound activity deposited in PubChem BioAssay by several laboratories.
CYP2C19 activ: increases human CYP2C19 enzyme activity. activation factor at 5 µM. recombinant CYP2C19, luciferin-H EGE luminescence; stronger effect = higher value; 0 = fully inhibited enzyme, 1 = untreated enzyme. P33261. 96,000 tested, under 10 active;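 active = activation factor of at least 2 at 5 µM in the primary screen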;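 note: 0 = wells with 2.5 mM tranylcypromine and 1 = vehicle-only wells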
E-sel TNF inh: TNF alpha driven E-selectin expression inhibition; AID 1246; inhibition, % at 2 µM; HUVEC TNFa-induced E-selectin immunofluorescence, high content; 120,000 compounds, 0.71% hits;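 active = inhibition above the batch mean plus 3 SD, and confirmed as a hit on visual image review, cut at about 43% in these data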;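 note: 0% = TNF-stimulated DMSO wells and 100% = unstimulated control wells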
CYP2C19 inhib: blocks human cytochrome P450 2C19. inhibition, % at 5 µM. 96,000 compounds, 21% hits. CYP2C19 Supersomes, luciferin-H EGE luminescence, 30 min;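 active = CYP2C19 inhibition above a set limit at 5 µM in the primary screen, cut at about 50% in these data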;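 note: plate controls were negative control wells for no effect and 2.5 mM tranylcypromine positive control for full effect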
cytoskel mod: cytoskeleton assembly modification | 91,000 compounds, 0.18% hits | HUVEC TNFa F-actin phalloidin imaging, high content | inhibition, % at 2 µM;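 active = inhibition above the batch mean plus 3 SD and confirmed as a hit by visual image inspection, cut at about 30% in these data, passing the limit was not always enough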
CYP2C9 inhib: human CYP2C9 inhibition; 96,000 compounds, 20% hits; P11712; inhibition, % at 5 µM; CYP2C9 Supersomes, luciferin-H conversion, luminescence;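 active = blocking of liver enzyme CYP2C9 beyond about 50% at 5 µM, limit read from the data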
Target sequence (P11712 whole entry, looked up): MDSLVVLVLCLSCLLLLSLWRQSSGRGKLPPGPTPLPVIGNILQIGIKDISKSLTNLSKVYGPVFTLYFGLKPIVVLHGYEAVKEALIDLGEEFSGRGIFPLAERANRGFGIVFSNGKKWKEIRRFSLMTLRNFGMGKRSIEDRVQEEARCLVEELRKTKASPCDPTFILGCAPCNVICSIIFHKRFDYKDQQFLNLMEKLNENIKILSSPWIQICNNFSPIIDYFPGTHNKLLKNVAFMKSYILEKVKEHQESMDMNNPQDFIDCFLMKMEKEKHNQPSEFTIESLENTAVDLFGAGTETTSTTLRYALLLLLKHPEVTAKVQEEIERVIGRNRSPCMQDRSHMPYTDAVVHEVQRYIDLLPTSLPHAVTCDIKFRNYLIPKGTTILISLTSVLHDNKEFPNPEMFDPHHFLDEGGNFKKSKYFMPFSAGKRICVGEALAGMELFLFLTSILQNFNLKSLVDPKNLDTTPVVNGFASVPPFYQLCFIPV
CYP2C9 activ: activators of human CYP2C9; recombinant CYP2C9, luciferin-H conversion, luminescence; stronger effect = higher value; factor 1 = untreated enzyme, 0 = blocked; 96,000 compounds, 1.4% hits; AID 1024; activation factor at 5 µM;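 active = activation factor of 2 or more for CYP2C9 at a 5 µM dose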;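 note: 0 = sulfaphenazole-blocked wells and 1 = vehicle-only wells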
* marks the source's active call; other numbers are inactive results. In the library only some 22% were active in any assay of this set; here they are far more common.

For Cn1nccc1C(=O)c1ccc(Cl)cc1 the results were CYP2C19 activ 0.4, CYP2C19 inhib 58.1*, cytoskel mod -16.6, CYP2C9 inhib 22.7 and CYP2C9 activ 0.8.
`COC(=O)c1c(-c2ccc(OC)c(OC)c2)csc1N` gave CYP2C19 activ 0.4, E-sel TNF inh 8.0, CYP2C19 inhib 60.1*, cytoskel mod 0.5, CYP2C9 inhib 45.5 and CYP2C9 activ 0.5.
Screening CCC(OC(=O)c1nsc(Cl)c1Cl)C(=O)NCc1ccco1 (stereo not drawn) returned CYP2C19 activ 0.4, E-sel TNF inh 7.7, CYP2C19 inhib 59.3*, cytoskel mod 15.4, CYP2C9 inhib 57.2* and CYP2C9 activ 0.4.
Screening CSCCC(NC(=O)c1ccc([N+](=O)[O-])cc1Cl)C(=O)OCC(=O)NC1CCCC(C)C1C (stereo not drawn) returned E-sel TNF inh 33.6.
For COc1ccccc1NC(=O)N1CCCC1C(=O)Nc1ccc(NC(C)=O)cc1 (stereo not drawn) the results were CYP2C19 activ 0.9, E-sel TNF inh -13.9, CYP2C19 inhib 10.0, cytoskel mod 64.4, CYP2C9 inhib 8.9 and CYP2C9 activ 0.9.
For Cc1ccc(S(=O)(=O)N2c3ccccc3NC(=O)CC2C)cc1 (stereo not drawn) the results were CYP2C19 activ 1, E-sel TNF inh -25.6, CYP2C19 inhib 3.4, cytoskel mod 28.8, CYP2C9 inhib 3.8 and CYP2C9 activ 1.
O=C(Nc1ccc2c(c1)CCC2)C1COc2ccccc2O1 (stereo not drawn) was read as CYP2C19 activ 0, E-sel TNF inh 12.5, CYP2C19 inhib 95.4*, cytoskel mod -1.9, CYP2C9 inhib -1.3 and CYP2C9 activ 1.
For Cc1ccc2cc3cc(C(=O)N4CCN(C(=O)c5ccco5)CC4)sc3nc2c1 the results were CYP2C19 activ 0.4, E-sel TNF inh -57.1, CYP2C19 inhib 63.6*, CYP2C9 inhib 47.0 and CYP2C9 activ 0.5.
Cn1c(-c2sccc2OCc2ccccc2)n[nH]c1=S was read as CYP2C19 activ 0.7, E-sel TNF inh -19.6, CYP2C19 inhib 28.1, cytoskel mod -18.9, CYP2C9 inhib 22.8 and CYP2C9 activ 0.8.
COc1ccc(S(=O)(=O)Nc2cc(C)on2)cc1OC was read as E-sel TNF inh -7.4 and cytoskel mod 19.8.
`O=C(CN(CCc1ccccc1)S(=O)(=O)c1ccc(Cl)cc1)N/N=C/c1ccc2c(c1)OCO2` gave E-sel TNF inh 17.5.
`CCCN(CCC)CCCNC(=O)CS(=O)Cc1nc(-c2ccc(OC)c(OC)c2)oc1C` (stereo not drawn) gave CYP2C19 activ 1.1, CYP2C19 inhib -7.9, CYP2C9 inhib -7.5 and CYP2C9 activ 1.1.
For CC1=CC(C)(C)N(C(=O)CSc2nnc(-c3ccc(C)cc3)o2)c2ccc(C)cc21 the results were CYP2C19 activ 0, E-sel TNF inh 9.6, CYP2C19 inhib 96.2*, cytoskel mod 1.5, CYP2C9 inhib 94.8* and CYP2C9 activ 0.1.
For COc1ccc(-c2nnn(CC(=O)NC3CCCc4ccccc43)n2)cc1OC (stereo not drawn) the results were CYP2C19 activ 0.4, CYP2C19 inhib 63.6*, cytoskel mod 20.1, CYP2C9 inhib 1.3 and CYP2C9 activ 1.
`CCCCn1c(N)c(-c2nc3ccccc3s2)c2c([N+](=O)[O-])nn(CC)c(=O)c21` gave CYP2C19 activ 1.1, E-sel TNF inh 14.3, CYP2C19 inhib -14.7, CYP2C9 inhib 67.9* and CYP2C9 activ 0.3.
Screening Cc1ccc2c(c1)N(CCC(=O)NCc1ccco1)C(=O)CO2 returned CYP2C19 activ 0.6, E-sel TNF inh 16.0, CYP2C19 inhib 38.0, cytoskel mod 2.5, CYP2C9 inhib -12.6 and CYP2C9 activ 1.1.
CC(=O)c1cccc(NC(=O)c2ccc(N(Cc3ccccc3)S(C)(=O)=O)cc2)c1 was read as CYP2C19 activ 0.9, E-sel TNF inh -5.6, CYP2C19 inhib 6.3, cytoskel mod 0.6, CYP2C9 inhib 13.0 and CYP2C9 activ 0.9.
`Cc1ccc(-n2c(=O)c3ccccc3n(CC(=O)C(C)(C)C)c2=O)cc1` gave E-sel TNF inh 33.2.
`Cc1nc2ncnn2c(C)c1CCC(=O)NCc1ccccc1` gave CYP2C19 activ 1, E-sel TNF inh 62.5*, CYP2C19 inhib -3.1, cytoskel mod -15.0, CYP2C9 inhib 4.0 and CYP2C9 activ 1.
Cc1onc(-c2c(Cl)cccc2Cl)c1C(=O)NCc1ccco1 was read as CYP2C19 activ 0.1, CYP2C19 inhib 89.3*, cytoskel mod 0.8, CYP2C9 inhib 80.9* and CYP2C9 activ 0.2.
Cc1c(-c2ccnc3cc(C(=O)O)nn23)cnn1C was read as E-sel TNF inh -48.4.
Screening Cc1nc(SCC(=O)N2CCN(c3ccccc3)CC2)c2oc3ccccc3c2n1 returned CYP2C19 activ 0.6, E-sel TNF inh 1.5, CYP2C19 inhib 45.0, cytoskel mod -0.5, CYP2C9 inhib 56.2* and CYP2C9 activ 0.4.
For CCOC(=O)c1cnc(-n2nc(C)cc2C)nc1Nc1ccc(N(C)C)cc1 the results were E-sel TNF inh -8.7 and cytoskel mod 7.8.
For Cc1ccc(C(c2nnnn2CS(=O)(=O)c2ccc(C)cc2)N2CCN(c3ncccn3)CC2)cc1 (stereo not drawn) the results were E-sel TNF inh 1.9 and cytoskel mod -3.7.
Screening CCCc1cc(=O)n2[nH]c(-c3ccco3)nc2n1 returned CYP2C19 activ 0.9, E-sel TNF inh 9.3, CYP2C19 inhib 7.7, cytoskel mod 6.6, CYP2C9 inhib 26.6 and CYP2C9 activ 0.7.
COc1ccccc1CNC(=O)N[C@@H](Cc1ccccc1)C(=O)O was read as CYP2C19 activ 0.3, E-sel TNF inh 8.3, CYP2C19 inhib 70.4*, cytoskel mod 0.6, CYP2C9 inhib 21.4 and CYP2C9 activ 0.8.
Screening Cn1c2c(c(=O)n(C)c1=O)C(CC(=O)Nc1ccccc1)C(=O)N2 (stereo not drawn) returned CYP2C19 activ 0.6, E-sel TNF inh -4.9, CYP2C19 inhib 40.3, cytoskel mod 4.1, CYP2C9 inhib 25.8 and CYP2C9 activ 0.7.
`CCOc1cc(-c2c(C)c(CC)nc(N)c2C#N)ccc1O` gave CYP2C19 activ 0.4, E-sel TNF inh -19.2, CYP2C19 inhib 62.8*, CYP2C9 inhib 23.2 and CYP2C9 activ 0.8.
CC1=CC(C)(C)N2C(=O)C3(SCC(=O)N3c3ccc(F)cc3)c3cc(C)cc1c32 (stereo not drawn) was read as CYP2C19 activ 0.5, E-sel TNF inh 20.6, CYP2C19 inhib 47.6, CYP2C9 inhib 62.9* and CYP2C9 activ 0.4.
Screening CCn1cc(C(=O)NCCCOC)c2cc(OC)c(OC)cc2c1=O returned CYP2C19 activ 1.1, E-sel TNF inh -21.0, CYP2C19 inhib -11.0, CYP2C9 inhib -11.3 and CYP2C9 activ 1.1.
`COc1cccc(C(=O)NC(=S)Nc2ccccc2N2CCCC2)c1` gave E-sel TNF inh -45.4.
`C=C(C)COc1ccc(-c2n[nH]c(C)c2-c2ccc(OC)cc2)c(O)c1` gave CYP2C19 activ 0.5, E-sel TNF inh -3.3, CYP2C19 inhib 45.3, cytoskel mod 7.1, CYP2C9 inhib 47.0 and CYP2C9 activ 0.5.
Screening NC(=O)c1cc(-c2ccccc2)nc(Oc2ccccc2)n1 returned CYP2C19 activ 0.8, E-sel TNF inh -7.0, CYP2C19 inhib 23.2, cytoskel mod 16.5, CYP2C9 inhib 20.4 and CYP2C9 activ 0.8.
CC1CCN(C(C(=O)NC2CCCCC2)c2cc3c(cc2[N+](=O)[O-])OCO3)CC1 (stereo not drawn) was read as E-sel TNF inh -2.2.
